Measured values from PubChem BioAssay AID1159580 (chemical genetic matrix, 2015).
The whole screen tested about 5,500 compounds, of which about 2,000 (36%) were called active. About 18% were inconclusive and are not listed. Cut-off read from the data, not from the text of the source: active = normalized growth mostly below about 0.91 (no sharp cut-off); inconclusive = no clear call, values can overlap the other calls; inactive = mostly above about 0.92. The list shows a part of the results.

Assay: chemical genetic growth profiling, strain panel (AID 1159580);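 note: tested at 20 µM; growth read once vehicle control cultures reached saturation at 30 °C; 1 = growth at the plate median or of vehicle wells; lower values mean less growth of the strain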
Settings: growth OD

Measured: normalized growth

COC(=O)[C@]1(C)CCC[C@]2(C)c3ccc(C(C)C)cc3C(=O)CC12 (stereo partly drawn)
inactive: S. cerevisiae deletion strains, locus YJL187C, strain SWE1, stronger effect = lower value 0.956 | S. cerevisiae deletion strains, locus YJR043C, strain POL32, stronger effect = lower value 1.03 | S. cerevisiae deletion strains, locus YJR075W, strain HOC1, stronger effect = lower value 0.914 | S. cerevisiae deletion strains, locus YKL009W, strain mrt4, stronger effect = lower value 0.942 | S. cerevisiae deletion strains, locus YKL068W, stronger effect = lower value 0.984 | S. cerevisiae deletion strains, locus YKL160W, strain elf1, stronger effect = lower value 0.983 | S. cerevisiae deletion strains, locus YKL190W, strain CNB1, stronger effect = lower value 0.967 | S. cerevisiae deletion strains, locus YKR001C, strain vps1, stronger effect = lower value 1.01 | S. cerevisiae deletion strains, locus YKR026C, strain gcn3, stronger effect = lower value 0.975 | S. cerevisiae deletion strains, locus YKR091W, strain srl3, stronger effect = lower value 0.96 | S. cerevisiae deletion strains, locus YLL001W, strain dnm1, stronger effect = lower value 0.986 | S. cerevisiae deletion strains, locus YLL026W, stronger effect = lower value 0.964 | S. cerevisiae deletion strains, locus YLL041C, strain sdh2, stronger effect = lower value 0.958 | S. cerevisiae deletion strains, locus YLR027C, strain aat2, stronger effect = lower value 0.956 | S. cerevisiae deletion strains, locus YLR039C, strain RIC1, stronger effect = lower value 0.978 | S. cerevisiae deletion strains, locus YLR058C, strain SHM2, stronger effect = lower value 0.986 | S. cerevisiae deletion strains, locus YLR102C, strain apc9, stronger effect = lower value 1.01 | S. cerevisiae deletion strains, locus YLR221C, strain rsa3, stronger effect = lower value 1 | S. cerevisiae deletion strains, locus YLR258W, strain gsy2, stronger effect = lower value 0.973 | S. cerevisiae deletion strains, locus YLR262C, strain YPT6 (second series), stronger effect = lower value 0.897 | S. cerevisiae deletion strains, locus YLR262C, strain YPT6, stronger effect = lower value 0.925 | S. cerevisiae deletion strains, locus YLR268W, strain sec22, stronger effect = lower value 0.955 | S. cerevisiae deletion strains, locus YLR320W, strain mms22, stronger effect = lower value 0.991 | S. cerevisiae deletion strains, locus YLR330W, strain CHS5, stronger effect = lower value 0.997 | S. cerevisiae deletion strains, locus YLR342W, strain FKS1 (second series), stronger effect = lower value 0.937 | S. cerevisiae deletion strains, locus YLR342W, strain FKS1, stronger effect = lower value 0.958 | S. cerevisiae deletion strains, locus YLR357W, strain rsc2, stronger effect = lower value 0.989 | S. cerevisiae deletion strains, locus YLR370C, strain arc18, stronger effect = lower value 0.949 | S. cerevisiae deletion strains, locus YLR371W, strain rom2, stronger effect = lower value 1.01 | S. cerevisiae deletion strains, locus YLR384C, strain iki3, stronger effect = lower value 0.96 | S. cerevisiae deletion strains, locus YLR418C, strain cdc73, stronger effect = lower value 0.865 | S. cerevisiae deletion strains, locus YML016C, strain PPZ1, stronger effect = lower value 0.979 | S. cerevisiae deletion strains, locus YML032C, strain rad52, stronger effect = lower value 1.03 | S. cerevisiae deletion strains, locus YML120C, strain ndi1, stronger effect = lower value 0.965 | S. cerevisiae deletion strains, locus YML124C, strain tub3, stronger effect = lower value 0.991 | S. cerevisiae deletion strains, locus YMR058W, strain fet3, stronger effect = lower value 0.969 | S. cerevisiae deletion strains, locus YMR078C, strain ctf18, stronger effect = lower value 1 | S. cerevisiae deletion strains, locus YMR125W, strain sto1, stronger effect = lower value 0.964 | S. cerevisiae deletion strains, locus YMR129W, stronger effect = lower value 0.956 | S. cerevisiae deletion strains, locus YMR205C, strain PFK2, stronger effect = lower value 0.934 | S. cerevisiae deletion strains, locus YMR223W, strain ubp8, stronger effect = lower value 1.02 | S. cerevisiae deletion strains, locus YMR231W, strain pep5, stronger effect = lower value 0.974 | S. cerevisiae deletion strains, locus YMR263W, strain SAP30, stronger effect = lower value 0.961 | S. cerevisiae deletion strains, locus YMR307W, strain GAS1, stronger effect = lower value 0.953 | S. cerevisiae deletion strains, locus YNL067W, strain RPL9B, stronger effect = lower value 0.936 | S. cerevisiae deletion strains, locus YNL071W, strain lat1, stronger effect = lower value 0.952 | S. cerevisiae deletion strains, locus YNL128W, strain TEP1, stronger effect = lower value 0.964 | S. cerevisiae deletion strains, locus YNL153C, strain GIM3, stronger effect = lower value 0.982 | S. cerevisiae deletion strains, locus YNL209W, strain ssb2, stronger effect = lower value 0.992 | S. cerevisiae deletion strains, locus YNL233W, strain BNI4, stronger effect = lower value 0.971 | S. cerevisiae deletion strains, locus YNL248C, strain rpa49, stronger effect = lower value 0.962 | S. cerevisiae deletion strains, locus YNL250W, strain rad50, stronger effect = lower value 0.99 | S. cerevisiae deletion strains, locus YNL271C, strain bni1, stronger effect = lower value 1.01 | S. cerevisiae deletion strains, locus YNL298W, strain CLA4, stronger effect = lower value 1.01 | S. cerevisiae deletion strains, locus YNL307C, strain MCK1, stronger effect = lower value 0.985 | S. cerevisiae deletion strains, locus YNL322C, strain KRE1 (second series), stronger effect = lower value 0.954 | S. cerevisiae deletion strains, locus YNL322C, strain KRE1, stronger effect = lower value 0.979 | S. cerevisiae deletion strains, locus YNR049C, strain mso1, stronger effect = lower value 0.964 | S. cerevisiae deletion strains, locus YNR052C, strain pop2, stronger effect = lower value 1.04 | S. cerevisiae deletion strains, locus YOL006C, strain TOP1, stronger effect = lower value 0.828 | S. cerevisiae deletion strains, locus YOL012C, strain htz1 1.22 | S. cerevisiae deletion strains, locus YOL147C, strain pex11, stronger effect = lower value 1 | S. cerevisiae deletion strains, locus YOR001W, strain rrp6, stronger effect = lower value 0.987 | S. cerevisiae deletion strains, locus YOR061W, strain CKA2, stronger effect = lower value 0.977 | S. cerevisiae deletion strains, locus YOR069W, strain VPS5, stronger effect = lower value 0.996 | S. cerevisiae deletion strains, locus YOR070C, strain gyp1, stronger effect = lower value 0.988 | S. cerevisiae deletion strains, locus YOR080W, strain dia2, stronger effect = lower value 0.965 | S. cerevisiae deletion strains, locus YOR083W, strain WHI5, stronger effect = lower value 0.996 | S. cerevisiae deletion strains, locus YOR106W, strain vam3, stronger effect = lower value 0.965 | S. cerevisiae deletion strains, locus YOR136W, strain idh2, stronger effect = lower value 1.02 | S. cerevisiae deletion strains, locus YOR144C, strain elg1, stronger effect = lower value 0.998 | S. cerevisiae deletion strains, locus YOR184W, strain ser1, stronger effect = lower value 0.982 | S. cerevisiae deletion strains, locus YOR265W, strain rbl2, stronger effect = lower value 0.969 | S. cerevisiae deletion strains, locus YOR290C, strain snf2, stronger effect = lower value 0.949 | S. cerevisiae deletion strains, locus YOR316C, strain cot1, stronger effect = lower value 0.998 | S. cerevisiae deletion strains, locus YPL051W, strain arl3, stronger effect = lower value 0.984 | S. cerevisiae deletion strains, locus YPL055C, strain LGE1, stronger effect = lower value 0.868 | S. cerevisiae deletion strains, locus YPL078C, strain atp4, stronger effect = lower value 0.968 | S. cerevisiae deletion strains, locus YPL106C, strain sse1, stronger effect = lower value 0.989 | S. cerevisiae deletion strains, locus YPL240C, strain hsp82, stronger effect = lower value 0.968 | S. cerevisiae deletion strains, locus YPL241C, strain CIN2, stronger effect = lower value 0.974 | S. cerevisiae deletion strains, locus YPR119W, strain clb2, stronger effect = lower value 0.993 | S. cerevisiae deletion strains, locus YPR141C, strain kar3, stronger effect = lower value 0.981 | S. cerevisiae deletion strains, locus YPR163C, strain tif3, stronger effect = lower value 1 | S. cerevisiae deletion strains, locus YPR167C, strain met16, stronger effect = lower value 0.994 | S. cerevisiae deletion strains, strain wtn01, stronger effect = lower value 0.978 | S. cerevisiae strains, strain wild type, stronger effect = lower value 0.993
active: S. cerevisiae deletion strains, locus YOR270C, strain vph1, stronger effect = lower value 0.673
